Source: PubChem BioAssay

molecular target: NADPH oxidase 5 (Homo sapiens) (UniProt Q96PH1); assay: compounds shifting NOX5 Amplex Red fluorescence – cell-based, HEK293-NOX5, NOX inhibitor project, primary screen (AID 1161); conditions: HEK293-NOX5, ionomycin, 45 min, higher = more signal
Sequence (Q96PH1 whole entry, looked up): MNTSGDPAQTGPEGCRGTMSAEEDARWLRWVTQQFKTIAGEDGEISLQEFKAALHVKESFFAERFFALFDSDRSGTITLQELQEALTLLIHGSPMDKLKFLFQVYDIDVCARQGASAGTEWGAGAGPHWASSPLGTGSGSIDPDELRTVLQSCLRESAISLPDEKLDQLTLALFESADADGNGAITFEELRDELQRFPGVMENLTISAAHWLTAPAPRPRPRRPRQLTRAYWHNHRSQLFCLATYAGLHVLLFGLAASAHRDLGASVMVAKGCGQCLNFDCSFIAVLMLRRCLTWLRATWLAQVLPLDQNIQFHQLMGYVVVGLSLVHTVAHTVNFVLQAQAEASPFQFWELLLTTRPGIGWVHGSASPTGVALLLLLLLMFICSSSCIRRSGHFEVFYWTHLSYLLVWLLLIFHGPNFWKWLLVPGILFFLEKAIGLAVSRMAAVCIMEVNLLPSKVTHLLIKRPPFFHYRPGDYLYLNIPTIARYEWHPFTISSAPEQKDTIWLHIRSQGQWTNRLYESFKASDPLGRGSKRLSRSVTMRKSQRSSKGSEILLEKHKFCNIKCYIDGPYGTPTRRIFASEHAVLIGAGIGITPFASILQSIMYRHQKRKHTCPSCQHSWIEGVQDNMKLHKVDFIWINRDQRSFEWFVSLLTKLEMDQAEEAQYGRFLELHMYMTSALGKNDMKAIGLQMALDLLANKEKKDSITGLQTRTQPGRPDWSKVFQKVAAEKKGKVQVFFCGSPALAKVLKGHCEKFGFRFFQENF

Q: `COCCOC(=O)N1C(=O)[C@@]2(c3cc(C#CCC(C(=O)OC)C(=O)OC)ccc31)[C@H](C(=O)Nc1nc3ccccc3s1)[C@H]1C(=O)O[C@H](c3ccccc3)[C@H](c3ccccc3)N1[C@@H]2c1ccccc1OCCO` was tested. Which z-score did it give?
A: Its z-score is 0.234.

Q: For `COC(=O)[C@@]1(Cc2ccccc2)[C@H]2c3cc(C(=O)N(C)C)n(Cc4ccsc4Br)c3C[C@H]2CN1C(=O)c1ccccc1`, which z-score is on record?
A: The z-score was 0.723.

Q: `CC1CC/C=C\[C@H]2OC34C=CCN(C(C)(C)C)C(=O)[C@H]3N(CCO)C(=O)[C@@H]4C2C(=O)O1` (some centres not stated) was tested. Which z-score did it give?
A: Its z-score is 2.57.

Q: How did the z-score turn out when `C=C(CCCC)/C(=C/C[C@@H](OC(C)=O)c1ccc(OCCO)cc1)c1cnc2ccccc2c1` was run?
A: The z-score was -2.21.

Q: For `CC(C)C(O)C1C=CC2C(=O)N(c3ccccc3)C(=O)C2N1Nc1ccc([N+](=O)[O-])cc1` (configuration not stated), which z-score is on record?
A: Its z-score is -1.23.

Q: How did the z-score turn out when `C=C(COC)/C(=C/C[C@H](OC(C)=O)c1ccc(CO)o1)c1cc(C(=O)OC)ccc1OC` was run?
A: The z-score was -1.14.

Q: `COC(=O)[C@@]1(Cc2ccc(OC)cc2)[C@H]2c3cc(C(=O)N(C)C)n(C)c3C[C@H]2CN1C(=O)c1ccccc1` was tested. Which z-score did it give?
A: The z-score was 2.16.

Q: How did the z-score turn out when `CCOC(=O)[C@H]1C/C=C/C[C@H](C(=O)OCC)C(=O)O[C@H]2[C@@H](OC)O[C@H](CO)[C@@H](OC(=O)c3c(OC)cccc3OC)[C@@H]2OC1=O` was run?
A: Its z-score is -3.76.

Q: Which z-score does the source give for `CC(C)NC(=O)[C@@]1(c2ccc([N+](=O)[O-])cc2)CC(=O)N(C2CCCCC2)[C@@H]1c1ccc(CO)cc1I` here?
A: The z-score was 1.45.

Q: For `CN1C(=O)C2C=CC(C(O)c3ccc([N+](=O)[O-])cc3)N(N3CCCCC3)C2C1=O` (configuration not stated), which z-score is on record?
A: The z-score was -1.12.

Q: With `COCCOC(=O)N1C(=O)[C@@]2(c3cc(C#CCNC(N)=O)ccc31)[C@H](C(=O)N1CCN(c3ncccn3)CC1)[C@H]1C(=O)O[C@H](c3ccccc3)[C@H](c3ccccc3)N1[C@@H]2c1ccc(OCCO)cc1` as the compound, how does the z-score read?
A: Its z-score is -0.121.

Q: With `O=C1NC(=O)C2C1C=CC(C(O)c1cc(C(F)(F)F)cc(C(F)(F)F)c1)N2Nc1ccccn1` (configuration not stated) as the compound, how does the z-score read?
A: Its z-score is -2.4.

Q: With `COCCOC(=O)N1C(=O)[C@@]2(c3ccccc31)[C@H](C(=O)N1CCc3cc(OC)c(OC)cc3C1)[C@H]1C(=O)O[C@H](c3ccccc3)[C@H](c3ccccc3)N1[C@@H]2c1ccc(OCCO)cc1` as the compound, how does the z-score read?
A: The z-score was 1.19.

Q: Which z-score does the source give for `COC(=O)C(CC#Cc1ccc2c(c1)[C@]1(C(=O)N2)[C@H](C(=O)Nc2nc3ccccc3s2)[C@H]2C(=O)O[C@H](c3ccccc3)[C@H](c3ccccc3)N2[C@@H]1c1ccccc1OCCO)C(=O)OC` here?
A: Its z-score is 0.774.

Q: For `CN1C(=O)C2C=CC(C(O)c3ccccc3)N(N(c3ccccc3)c3ccccc3)C2C1=O` (configuration not stated), which z-score is on record?
A: Its z-score is 0.121.

Q: For `COC(=O)[C@@]1(CCS(=O)(=O)c2ccccc2)N=C(c2ccc(OCCCO)cc2)O[C@H]1c1ccccc1CN=[N+]=[N-]`, which z-score is on record?
A: Its z-score is -0.807.

Q: How did the z-score turn out when `COC(=O)[C@H](Cc1ccccc1)N1CC2=C[C@@H](C3CC3)n3c(=O)n(C)c(=O)n3[C@H]2[C@@H]1[C@@H](O)Cc1ccccc1` was run?
A: The z-score was -1.71.
